Assay results: PubChem BioAssay (Tox21)
Values joined by “and” are separate entries in the source; they are usually repeats but may differ in a detail not shown here. Equal values may be shown once. Results filed as inconclusive are left out. Where a call stands in place of a potency, no number is given. The source holds several records for some structures; these can differ, active in one and inactive in another. Active and inactive are the calls of the source. Calls follow the shape of the dose curve; as a rule, active = well fitted cell-killing curve with a large enough effect in the repeat runs; inconclusive = weak or mixed curves, or effect the other way; inactive = no such curve, though single readings can be large or run the other way.

Assay: qHTS assay to identify small molecule agonists of the RXR signaling pathway - cell viability counter screen (AID 1159529); also: nearly all actives have a fitted effect of over 50% in size
Conditions: RXR-alpha-bla HEK293T viability, CellTiter-Glo, 16 h; series mostly up to 76.8 µM
From the text: National Center for Advancing Translational Sciences [NCATS]
NIH Chemical Genomics Center [NCGC]
U.S. Environmental Protection Agency [EPA]
National Institutes of Environmental Health Sciences [NIEHS]
National Toxicology Program [NTP]
U.S. Food and Drug Administration [FDA]
The Retinoid X receptor (RXR), a nuclear hormone receptor expressed in liver, spleen, placenta, epidermis, central nervous system. These receptors are able to form homo and heterodimers with other nuclear receptors and due to this heterodimerizing ability, RXR functions as master regulators producing diverse physiological effects. Three subtypes of RXR exist; alpha, beta and gamma. Retinoid X receptor alpha (RXR-alpha) has potential roles in metabolic signaling pathways, skin alopecia, dermal cysts, cardiac development, insulin sensitization etc. Therefore screening environmental chemicals on RXR-alpha signaling can be used for the studies focused on such therapeutic applications. For quantification of RXR-alpha ligands signaling, GeneBLAzer RXR alpha-UAS-bla HEK 293T (Life Technologies, Carlsbad, CA) cells containing a beta-lactamase reporter-gene under control of Retinoid X receptor-alpha response element were used to screen Tox21 10K library. The cytotoxicity of the Tox21 compound library against the RXR-alpha HEK 293T cell line was tested in parallel by measuring cell viability using CellTiter-Glo assay (Promega Corporation, Madison, WI) in the same wells.
Tox21 Assay Protocol Summary:
RXR-alpha HEK 293T cells were dispensed at 2,000 cells/6 uL of assay medium containing 2% charcoal-stripped FBS using a Multidrop Combi (ThermoFisher Scientific, Waltham, MA) dispenser. The assay was performed in black wall/clear-bottom 1536-well plates (Greiner Bio-One North America Inc. Monroe, NC). Tetraoctyl ammonium bromide was used as a positive control in the cytotoxicity screen. After the assay plates were incubated at 37 C and 5% CO2 for 5 hr, 23 nL of compounds dissolved in DMSO, positive control or DMSO only were transferred to the assay plate by a Pintool station (Kalypsys, San Diego, CA). The assay plates were incubated at 37 C and 5% CO2 for 16 hr. One uL of LiveBLAzer B/G FRET substrate (Life Technologies) was added using a Flying Reagent Dispenser (FRD) (Aurora Discovery, San Diego, CA) and the plates were incubated at room temperature for 2 hr. Fluorescence intensity (405 nm excitation, 460/530 nm emission) was measured using an Envision plate reader (PerkinElmer, Shelton, CT). For cytotoxicity, 4 uL/well of CellTiter-Glo reagent was added into the assay plates using an FRD. After 30 min incubation at room temperature, the luminescence intensity was measured using a ViewLux plate reader (PerkinElmer).
Potency is read from the fitted curve at half-maximal effect.

Row | SMILES | Potency
1 | CC(C)=CCOc1c2occc2cc2ccc(=O)oc12 | inactive
2 | O=S1(=O)OC(c2cc(Br)c(O)c(Br)c2)(c2cc(Br)c(O)c(Br)c2)c2ccccc21 | inactive
3 | CCCN(CCC)c1c([N+](=O)[O-])cc(S(C)(=O)=O)cc1[N+](=O)[O-] | inactive
4 | CC(C)N(CCC(C(N)=O)(c1ccccc1)c1ccccn1)C(C)C (stereo not given) | inactive
5 | O=C(O)COc1ccc(Cl)cc1 | inactive
6 | C=CC(=O)OC | inactive
7 | [CH3][Sn]([CH3])([Cl])[Cl] | inactive
8 | C=CC(=O)OCC(C)C | inactive
9 | ClC=C(Cl)Cl | inactive
10 | c1ccoc1 | inactive
11 | CN1C[C@H](CNC(=O)OCc2ccccc2)C[C@@H]2c3cccc4c3c(cn4C)C[C@H]21 | inactive
12 | COc1cc(CC(C)N)cc2c1OCO2 (stereo not given) | inactive
13 | Cl/C=C\C[N+]12CN3CN(CN(C3)C1)C2 | inactive
14 | CC(=O)[C@H]1CC[C@H]2[C@@H]3CC[C@H]4C[C@](C)(O)CC[C@]4(C)[C@H]3CC[C@]12C | inactive
15 | Clc1ccc(C2(Cn3cncn3)CC(Br)CO2)c(Cl)c1 (stereo not given) | inactive
16 | CCCCC(O)(Cn1cncn1)c1ccc(Cl)cc1Cl (stereo not given) | 54.9 µM (active)
17 | O=C(CCl)c1ccc(Cl)cc1Cl | inactive and 13.4 µM (active)
18 | IC(I)=C(I)I | 12.3 µM (active)
19 | O=Cc1ccc2c(c1)OCO2 | inactive
20 | O=C(Nc1ccccc1)Nc1cnns1 | inactive

Row | SMILES | Potency
21 | CCOP(=S)(Oc1ccc([N+](=O)[O-])cc1)c1ccccc1 (stereo not given) | inactive
22 | C=CC(=O)OCCCCO | inactive
23 | CCOc1nc(F)cc2nc(S(=O)(=O)Nc3c(Cl)cccc3Cl)nn12 | inactive
24 | ClCc1ccccc1 | inactive
25 | C=COC(C)=O | inactive
26 | O=C1NCN(c2ccccc2)C12CCN(CCCOc1ccc(F)cc1)CC2 | inactive
27 | CNC(C)Cc1ccccc1OC (stereo not given) | inactive
28 | O=C(CBr)c1ccccc1 | inactive
29 | CCCCCCC#N | inactive
30 | CCOP(=S)(OCC)SCSCC | inactive
31 | COc1ccc(-c2ccccc2)cc1NNC(=O)OC(C)C | inactive
32 | CCOP(O)OCC | inactive
33 | CC[C@H]1C[C@H]2[C@@H]3CCC4=CC(=O)CC[C@@H]4[C@H]3CC[C@]2(C)[C@H]1O | inactive
34 | Sc1ccccc1Cl | inactive
35 | COC(=O)C(Br)CBr (stereo not given) | inactive
36 | O=[Se]=O | inactive
37 | CC1C(=O)C[C@]2(C(C)C)C[C@H]12 (stereo not given in full) | inactive
38 | CCCCCCCCOC(=O)c1ccc(C(=O)OCCCCCCCC)c(C(=O)OCCCCCCCC)c1 | inactive
39 | O=NN1CCCCCC1 | inactive
40 | CCC(COC(=O)c1cc(OC)c(OC)c(OC)c1)(c1ccccc1)N(C)C (stereo not given) | inactive
